Measurements published in PubChem BioAssay (NCATS).
Calls of active or inactive are those of the source. Calls follow the shape of the full dose curve.

Each compound was assayed against Catechol O-methyltransferase (Homo sapiens) (UniProt P21964) (assay: Confirmatory Screen for Target Class Profiling of Small Molecule Inhibitors of Methyltransferases (AID 1745852; as to activity change, negative = inhibition: % is scaled to controls: 0 for no effect and ±100 for the full control effect)). Conditions: MTase-Glo luminescence, SAH detection, recombinant enzyme; measured here: COMT max response; stronger effect = lower value.
Potency is read from the fitted curve at half-maximal effect.

Sequence of Catechol O-methyltransferase (Homo sapiens) (P21964 whole entry, looked up): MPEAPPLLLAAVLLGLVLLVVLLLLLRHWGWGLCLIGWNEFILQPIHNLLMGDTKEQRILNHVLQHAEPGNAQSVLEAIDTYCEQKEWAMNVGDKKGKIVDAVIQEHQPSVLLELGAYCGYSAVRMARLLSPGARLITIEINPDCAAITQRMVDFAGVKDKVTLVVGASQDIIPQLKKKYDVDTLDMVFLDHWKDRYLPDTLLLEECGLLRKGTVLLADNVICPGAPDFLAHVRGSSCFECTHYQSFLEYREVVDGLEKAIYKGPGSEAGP

| SMILES | activity |
| --- | --- |
| COc1ccc(-c2nc3ccccc3[nH]2)cc1 | -76.2% |
| Cc1nccn1CCC1CCN(c2nccc(-c3ccccn3)n2)CC1 | 9.05% |
| CCC1CCCCN1CCCNC(=O)Cn1ccc2cc(S(=O)(=O)N3CCCCC3)ccc21 (stereo not given) | 1.17% |
| COc1cncc(Nc2ncc(-c3ccccc3OC)c3c2OCC3)c1 | 0.728% |
| c1ccc(CNc2cc(-c3cc(N4CCCCC4)ncn3)c3cc[nH]c3n2)nc1 | -16.9% |
| CC(C)Cn1c(=O)c2ccccc2n2c(CCC(=O)N3CCN(c4ccccc4)CC3)nnc12 | 2.06% |
| Cc1c(C(=O)O)ccc2c1N[C@@H](c1cccc(C(F)(F)F)c1)[C@H]1CC=C[C@@H]21 | -4.24% |
| CCCCN1C(=O)c2cc(C(=O)NCCc3ccccc3Cl)nn2CC1(C)C(=O)NC1CCCC1 (stereo not given) | 0.497% |
| CCCn1c(=O)c2cc(F)ccc2n2c(SCc3c(F)cccc3Cl)nnc12 | 4.81% |
| CCCn1c(C)cnc1CC1CCN(C(=O)NCc2ccc(OC)cc2)C1 (stereo not given) | -4.22% |
| Cc1ccc(C)c(N2CCN(C(=O)c3ccc4c(=O)[nH]c5c(C(=O)NC(C)C)sc(=S)n5c4c3)CC2)c1 | -41.7% |
| CC(C)CCNC(=O)c1ccc2c(=O)[nH]c3c(C(=O)NC4CCCC4)sc(=S)n3c2c1 | -37.7% |
| COC(=O)[C@@H]1Cc2ncn(Cc3ccc(Cl)cc3)c2CN1CCCc1ccccc1 | 0.13% |
| O=C(Nc1ccc2ncnc(N3CCCCC3)c2c1)C1CCCCC1 | -75.6% |
| COc1ccc(CCNC(=O)c2ccc3c(=O)nc4c(-c5ccccc5)n[nH]n4c3c2)cc1OC | -11.8% |
| Cn1ccc2c(C(=O)NCCc3cnc[nH]3)nc(-c3ccc(N4CCOCC4)cc3)cc21 | -6.99% |
| O=C(CCCc1nnc2n3nc(-c4ccccc4)nc3c3ccccc3n12)N1CCC(N2CCCCC2)CC1 | -14.2% |
| Cc1cnc(C2CC2)n1C1CCCN(Cc2ccccc2)C1 (stereo not given) | 3.04% |
| Cn1ncc2c(N3CCN(S(N)(=O)=O)CC3)nc(C3CCCC3)nc21 | -8.84% |
| CCN(CC)CCCNC(=O)CCCc1nnc2n3nc(-c4ccccc4)nc3c3ccccc3n12 | -3.39% |
| CCOc1cc(OCC)c2c(-c3ccccc3)cc(=O)oc2c1 | -64.6% |
| CCN(CC)CCCNC(=O)CCc1nnc2n(Cc3ccc(Cl)cc3)c(=O)c3ccccc3n12 | 4.07% |
| CCNc1ncc(CN2CCN(c3ccncc3)CC2)cn1 | 4.09% |
| COc1ccc(N2C(=O)c3ccc(-c4ccco4)n3CC2(C)C(=O)NCc2ccccc2)cc1OC (stereo not given) | -7.65% |
| CCCC1c2cccn2CCN1C(=O)Nc1ccccc1Br (stereo not given) | -6.73% |

These compounds were tested against Guanidinoacetate N-methyltransferase (Homo sapiens) (UniProt Q14353) in the same assay as above. Conditions: MTase-Glo luminescence, SAH detection, recombinant enzyme; activity change, negative = inhibition: at 57.3 µM (top of the series) unless noted; series mostly up to 57.3 µM.

| SMILES | activity change, negative = inhibition | Potency |
| --- | --- | --- |
| Cc1nn(C(=O)CCC(=O)N2CCC(Cc3nncn3CC3CC3)CC2)c2ccccc12 | 3.09% | – |
| CC1CCCCN1CCNC(=O)Cn1ccc2cc(S(=O)(=O)N3CCCCC3)ccc21 (stereo not given) | 0% | – |
| CC1CC(C)CN(S(=O)(=O)c2ccc3c(c2)oc(=O)n3CC(=O)Nc2ccc(Cl)cc2)C1 (stereo not given) | -1.24% | – |
| CCCC1=Nc2cc(C(=O)NCCCN3CCCCC3CC)ccc2Sc2ccc(C)cc21 (stereo not given) | 6.53% | – |
| Cc1ccc(NS(=O)(=O)c2ccc3c(c2)[C@H]2C=CC[C@H]2[C@@H](c2cccc(Cl)c2)N3)c(C)c1 | -14.3% | – |
| CC[C@H](C)NC(=O)c1sc(=S)n2c1[nH]c(=O)c1cc(Cl)ccc12 | – | 24.1 µM (active) |
| Cc1noc(C)c1-c1cc(-c2ccc(CN(C)C)cc2)cn2cncc12 | -8.74% [at 85.7 µM] | – |
| CCN(CCc1nc2ccc(C)cc2[nH]1)C(=O)c1ccccc1C1CCNC1 (stereo not given) | 8.24% | – |
| O=S(=O)(c1ccc(Br)cc1)c1nnn2c1nc(NCCc1c[nH]c3ccccc13)c1ccccc12 | -2.1% | – |
| Cc1ccc(CNC(=O)c2ccc3c(=O)[nH]c4c(C(=O)NC(C)C)sc(=S)n4c3c2)cc1 | -7.1% | – |
| O=C(Nc1ccc2c(N3CCCCC3)ncnc2c1)c1ccccc1C(F)(F)F | -6.31% | – |
| COc1ccc(-c2nc3ccncc3[nH]2)cc1 | – | 12.4 µM (active) |
| COc1cccc(Nc2ccnc(-c3nnc(C)n3C3CCCCC3)c2)c1 | 17.8% [at 85.7 µM] | – |
| Cc1ccc([C@@H]2CN(c3cc(N4CCC(O)CC4)ncn3)C[C@H]2N(C)C)cc1 | -0.694% | – |
| O=C(NCc1ccc(Cl)cc1)c1ccc2c(=O)[nH]c3c(C(=O)NC4CCCC4)sc(=S)n3c2c1 | – | 42.9 µM (active) |
| COc1ccc(-c2nc3ccccc3[nH]2)cc1 | – | 15.2 µM (active) |
| Cc1nccn1CCC1CCN(c2nccc(-c3ccccn3)n2)CC1 | 8.46% | – |
| CCC1CCCCN1CCCNC(=O)Cn1ccc2cc(S(=O)(=O)N3CCCCC3)ccc21 (stereo not given) | 0% | – |
| COc1cncc(Nc2ncc(-c3ccccc3OC)c3c2OCC3)c1 | 2.22% [at 85.7 µM] | – |
| c1ccc(CNc2cc(-c3cc(N4CCCCC4)ncn3)c3cc[nH]c3n2)nc1 | -13.9% | – |

| SMILES | activity change, negative = inhibition | Potency |
| --- | --- | --- |
| CC(C)Cn1c(=O)c2ccccc2n2c(CCC(=O)N3CCN(c4ccccc4)CC3)nnc12 | 0% | – |
| Cc1c(C(=O)O)ccc2c1N[C@@H](c1cccc(C(F)(F)F)c1)[C@H]1CC=C[C@@H]21 | -0.164% | – |
| CCCCN1C(=O)c2cc(C(=O)NCCc3ccccc3Cl)nn2CC1(C)C(=O)NC1CCCC1 (stereo not given) | 0% | – |
| CCCn1c(=O)c2cc(F)ccc2n2c(SCc3c(F)cccc3Cl)nnc12 | 0.239% | – |
| CCCn1c(C)cnc1CC1CCN(C(=O)NCc2ccc(OC)cc2)C1 (stereo not given) | 6.2% | – |
| Cc1ccc(C)c(N2CCN(C(=O)c3ccc4c(=O)[nH]c5c(C(=O)NC(C)C)sc(=S)n5c4c3)CC2)c1 | -2.19% | – |
| CC(C)CCNC(=O)c1ccc2c(=O)[nH]c3c(C(=O)NC4CCCC4)sc(=S)n3c2c1 | – | 27.1 µM (active) |
| COC(=O)[C@@H]1Cc2ncn(Cc3ccc(Cl)cc3)c2CN1CCCc1ccccc1 | 2.15% [at 85.7 µM] | – |
| O=C(Nc1ccc2ncnc(N3CCCCC3)c2c1)C1CCCCC1 | – | 19.2 µM (active) |
| COc1ccc(CCNC(=O)c2ccc3c(=O)nc4c(-c5ccccc5)n[nH]n4c3c2)cc1OC | – | 0.0961 µM (active) |
| Cn1ccc2c(C(=O)NCCc3cnc[nH]3)nc(-c3ccc(N4CCOCC4)cc3)cc21 | -0.183% [at 85.7 µM] | – |
| O=C(CCCc1nnc2n3nc(-c4ccccc4)nc3c3ccccc3n12)N1CCC(N2CCCCC2)CC1 | -7.55% | – |
| Cc1cnc(C2CC2)n1C1CCCN(Cc2ccccc2)C1 (stereo not given) | 5.24% | – |
| Cn1ncc2c(N3CCN(S(N)(=O)=O)CC3)nc(C3CCCC3)nc21 | -4.64% | – |
| CCN(CC)CCCNC(=O)CCCc1nnc2n3nc(-c4ccccc4)nc3c3ccccc3n12 | 0% | – |
| CCOc1cc(OCC)c2c(-c3ccccc3)cc(=O)oc2c1 | – | 15.2 µM (active) |
| CCN(CC)CCCNC(=O)CCc1nnc2n(Cc3ccc(Cl)cc3)c(=O)c3ccccc3n12 | 0% | – |
| CCNc1ncc(CN2CCN(c3ccncc3)CC2)cn1 | 1.98% | – |
| COc1ccc(N2C(=O)c3ccc(-c4ccco4)n3CC2(C)C(=O)NCc2ccccc2)cc1OC (stereo not given) | -2.41% | – |
| CCCC1c2cccn2CCN1C(=O)Nc1ccccc1Br (stereo not given) | -3.12% | – |
